Source: PubChem BioAssay
Sampled rows, rich in hits. Any-hit rate of the full collection: about 11%.
G9a block – G9a (human) methyltransferase inhibition; G9a H3K9 monomethylation, AlphaScreen, 2 h; Potency, µM (top dose mostly 102 µM), without a hit: at the top dose activity, negative = inhibition, usual class: inhibitors; 350,000 compounds, 8.8% hits; AID 504332; note: % is set by controls: 0 for no effect and ±100 for the full control effect; nearly all actives have a fitted effect of over 75% in size
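Step 1: enzyme (final 20 nM) with compound, 15 min RT. Step 2: substrate peptide 500 nM and SAM 20 uM, 2 h RT. Step 3: anti-H3K9me1 antibody and AlphaScreen beads, 10 min, then plate read.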
PLK1 PBD inh – blocks phosphopeptide binding to human PLK1 polo-box domain; 360,000 compounds, 2.8% hits; AID 720504; Potency, µM, without a hit: max response, negative = inhibition, hits mostly inhibitors; P53350; Plk1 PBD binding of FITC phosphopeptide, fluorescence polarization; note: series mostly up to about 57 µM; % is set by controls: 0 for no effect and ±100 for the full control effect; nearly all actives have a fitted effect of over 65% in size
JMJD2A Tudor inh – blocks the human JMJD2A Tudor domain | 390,000 compounds, 4.4% hits | Potency, µM (highest dose often 114 µM), inactives show top-dose activity change, negative = inhibition, usual class: inhibitors | AlphaScreen JMJD2A-Tudor / H3K4me3 peptide binding | O75164; note: % is set by controls: 0 for no effect and ±100 for the full control effect; nearly all actives have a fitted effect of over 50% in size
Target sequence (O75164 whole entry, looked up, the tested form may be a part): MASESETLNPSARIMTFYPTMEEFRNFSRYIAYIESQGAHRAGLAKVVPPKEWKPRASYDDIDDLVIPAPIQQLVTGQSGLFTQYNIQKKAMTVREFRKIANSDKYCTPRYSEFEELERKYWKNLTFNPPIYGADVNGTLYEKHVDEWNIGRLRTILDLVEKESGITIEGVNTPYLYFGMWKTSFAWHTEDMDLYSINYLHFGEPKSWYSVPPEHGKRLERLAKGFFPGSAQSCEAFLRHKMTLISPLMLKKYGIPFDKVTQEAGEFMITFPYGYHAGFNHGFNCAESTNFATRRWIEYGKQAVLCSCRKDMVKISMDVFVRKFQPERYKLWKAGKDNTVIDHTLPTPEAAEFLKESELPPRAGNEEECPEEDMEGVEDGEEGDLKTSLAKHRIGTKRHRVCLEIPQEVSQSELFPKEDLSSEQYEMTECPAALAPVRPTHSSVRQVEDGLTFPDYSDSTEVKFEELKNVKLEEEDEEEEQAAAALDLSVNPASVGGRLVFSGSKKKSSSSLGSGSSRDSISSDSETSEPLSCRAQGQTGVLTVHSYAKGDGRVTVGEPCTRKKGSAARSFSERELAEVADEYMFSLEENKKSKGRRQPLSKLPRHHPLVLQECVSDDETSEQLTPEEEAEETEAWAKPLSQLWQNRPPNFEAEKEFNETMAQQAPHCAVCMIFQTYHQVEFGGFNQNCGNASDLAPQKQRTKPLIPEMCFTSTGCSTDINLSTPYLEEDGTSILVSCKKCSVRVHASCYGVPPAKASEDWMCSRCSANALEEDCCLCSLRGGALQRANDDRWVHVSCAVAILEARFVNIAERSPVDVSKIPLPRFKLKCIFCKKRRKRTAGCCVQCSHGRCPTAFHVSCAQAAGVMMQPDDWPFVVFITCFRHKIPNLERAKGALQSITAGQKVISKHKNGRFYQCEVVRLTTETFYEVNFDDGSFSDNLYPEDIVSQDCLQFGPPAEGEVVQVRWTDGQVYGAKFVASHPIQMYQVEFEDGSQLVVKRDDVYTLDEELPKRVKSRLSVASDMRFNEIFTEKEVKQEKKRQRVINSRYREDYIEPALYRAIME
BAZ2B inh – BAZ2B (human) inhibition | AID 504333 | Q9UIF8 | AlphaScreen BAZ2B-H3K14Ac peptide displacement | Potency, µM (highest dose often 114 µM), for inactives: at the highest dose activity change, negative = inhibition, usual class: inhibitors | 360,000 compounds, 4.4% hits; note: % is set by controls: 0 for no effect and ±100 for the full control effect; nearly all actives have a fitted effect of over 60% in size
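BAZ2B (50 nM) with biotin-H3(5-23)K14Ac peptide (50 nM) in PBS pH 7.4, 0.01% Tween-20, preformed 30 min, then compound 30 min at room temperature; top concentration 110uM. AlphaScreen streptavidin donor/nickel chelate acceptor beads (10 ug/mL final), 20 min dark, signal read.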
HP1b chromo inh – inhibitors of HP1-beta chromodomain binding to methylated histone tails | Potency, µM (titrated, usually from 114 µM), for the others: at the top dose activity change, negative = inhibition, actives largely listed as inhibitors | P83916 | 390,000 compounds, 0.56% hits | AlphaScreen HP1-beta / biotin-H3K9me3 peptide binding; note: nearly all actives have a fitted effect of over 70% in size
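Compound inhibition of the preformed complex between 50 nM HP1-beta and 50 nM biotinylated H3K9me3 peptide was read by AlphaScreen. Buffer was PBS pH 7.4 with 0.01% Tween-20. Incubations ran 30 min at room temperature, with 10 ug/mL donor/acceptor beads.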
VDR inh – inhibitors of human vitamin D receptor; P11473; AID 504847; 400,000 compounds, 0.93% hits; VDR-SRC2-3 peptide fluorescence polarization, 2 h; Potency, µM, inactives show max response, negative = inhibition, usual class: inhibitors; note: % is set by controls: 0 for no effect and ±100 for the full control effect
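Reagent solutions, kept cold and dark, are dispensed first; compounds are then pinned in at 23 nl, plates briefly spun, and incubated 2 h at ambient temperature. Inhibition of VDR–SRC2-3 peptide binding is read by fluorescence polarization.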
* = called active by the depositor; ? = inconclusive; / = no result given; ! = not confirmed by another sample; [ ] = dose if it differs, or a comment. Calls come from the whole dose curve; as a rule, active = well fitted curve in the direction sought with a large enough effect; inconclusive = small, poorly fitted or top-dose-only effect, or another doubt; inactive = no such curve, though single readings can be large; an effect the other way counts as inactive or inconclusive. Potency is the fitted concentration of half-maximal effect.

SMILES	G9a block	PLK1 PBD inh	JMJD2A Tudor inh	BAZ2B inh	HP1b chromo inh	VDR inh
CN1CCC(c2c[nH]c3ccc(O)cc23)CC1	12.6µM*!	-2.2%	-15.9%	/	38.4%	-1.8%
ClC1=C(Cl)C(Cl)=C(Cl)C1=C/C=C/c1ccccc1	3.16µM*	-26.0%	5.62µM*	3.55µM*	6.31µM*	-16.0%
NS(=O)(=O)c1ccc(N=Nc2c(O)[nH]c(=S)[nH]c2=O)cc1	/	-2.7%	1.1%	-14.6%	21.7%	-5.5%
O=c1[nH]c(=S)[nH]c(O)c1N=Nc1ccc2c(c1)OCCO2	?	11.7%	-9.2%	-27.4%	23.8%	-2.4%
CCCCn1c(C)c(C(=O)OCC)c2c(CN3CCCC3)c(O)ccc21	39.8µM*	-14.8%	-30.6%	-34.9%	6.0%	7.3%
COc1ccc(CN2CCN(c3ccccc3F)CC2)cc1O	10µM*	0.7%	3.16µM*	?	?	-4.6%
Cc1oc(-c2ccc(Cl)cc2)nc1CN1CCC(C(=O)NCCCN2CCN(c3cccc(Cl)c3)CC2)CC1	10µM*	/	?	?	-11.6%	2.6%
CCCCn1c(C)c(C(=O)OCC)c2c(CN3CCOCC3)c(O)ccc21	?	-6.1%	?	-38.3%	-8.8%	-4.7%
C[C@@H](N)Cc1cnc[nH]1	?	3.7%	?	/	-0.9%	79.4µM*!
COc1ccc(C2=NCC(=O)N(CC(=O)NCc3ccco3)c3sc4c(c32)CCCC4)cc1	?	-20.6%	?	?	?	4.7%
COC(=O)c1c(Sc2ccccc2)c2ccccc2n1C	24.0%[0.501 µM]	-4.7%	81.2%	29.9%	68.4%	-9.7%
NC[C@@H]1O[C@H](O[C@H]2[C@@H](O)[C@H](O[C@@H]3[C@@H](O)[C@H](N)C[C@H](N)[C@H]3O[C@H]3O[C@H](CO)[C@@H](O)[C@H](O)[C@H]3N)O[C@@H]2CO)[C@H](N)[C@@H](O)[C@@H]1O	9.1%[59 µM]	/	/	2.8%	/	/
COC1=C[C@H]2C3=C([C@H]2C1=O)[C@H](NC(C)=O)CCc1cc(OC)c(OC)c(OC)c13	24.9%[21.5 µM]	/	/	/	/	-2.8%
CCC1(CC)C(=O)NC(=O)N(C)C1=O	11.9%[12.7 µM]	/	/	/	/	6.8%
CCCC[N+]12C3CC(C(CC)[C@H]1O)[C@@H]1C(O)C4(C[C@@H]12)c1ccccc1N(C)C34 (some centres undefined)	/	/	/	/	/	1.2%
Cc1ccsc1C(=O)C1CCCN(Cc2ccccc2O)C1 (centres undefined)	/	-6.0%	6.8%[57.1 µM]	-3.2%	48.2%	0.9%
CC(C)C[C@H](NC(=O)[C@H](Cc1ccccc1)NC(=O)CNC(=O)[C@H](CS)N(C(=O)[C@@H](N)Cc1ccc(O)cc1)C(C)(C)C)C(=O)N([C@H](C(=O)O)[C@H](C)O)C(C)(C)C	8.3%[59 µM]	/	/	/	/	11.8%
CCC1(c2ccccc2)CCC(=O)NC1=O (centres undefined)	8.5%[59 µM]	/	/	/	/	4.1%
Cn1c(O)c(C(=N)COc2ccccc2)c(=O)n(C)c1=O	15.0%[0.0925 µM]	-4.6%	-7.3%	5.7%	21.4%	17.8%
O=c1c(O)c(-c2ccc(O)c(O)c2)oc2cc(O)cc(O)c12	12.6µM*	-1.8%	?	?	-7.7%	-16.2%
CCOc1cc(CN2CCN(C(=O)Cc3ccccc3)CC2)ccc1OC	/	5.1%	28.2µM*	56.2µM*	?	0.8%
O=c1[nH]c(=S)n(Cc2ccc(F)cc2)c(O)c1C=NCCCn1ccnc1	-29.4%	-9.5%	-20.6%	-25.9%	13.8%	-12.3%
O=[N+]([O-])c1ccc(NCc2ccccc2)c2nonc12	1.1%	0.844µM*	-7.6%	-17.4%	37.2%	-6.9%
c1ccc(SSc2ccccc2)cc1	16.4%[59 µM]	1.06µM*	118.6%	114.5%	183.6%	31.6µM*
O=C(Oc1ccccc1)N1CCC2(CC1)CN(Cc1ccncc1)C2	37.1%[12.7 µM]	/	/	/	/	-3.1%
SMILES	G9a block	PLK1 PBD inh	JMJD2A Tudor inh	BAZ2B inh	HP1b chromo inh	VDR inh
N#CC1(N2CCCCC2)CCCCC1	-4.5%[12.7 µM]	/	/	/	/	0.5%
CCS(=O)(=O)C1=NN2C(=N)/C(=C\c3ccc(OC(=O)c4ccco4)cc3)C(=O)N=C2S1	39.8µM*	?	-0.7%	?	33.5%	7.2%
C#CCOc1ccc(Br)cc1C(c1c(C)[nH][nH]c1=O)c1c(C)[nH][nH]c1=O	-3.4%	?	0.0%	-18.1%	43.4%	-20.5%
O=c1c2ccccc2nc(/C=C/c2ccc([N+](=O)[O-])o2)n1-c1ccc(O)cc1	50.1µM*	-2.6%	-35.0%	?	17.6%	-1.5%
Cc1ccc2[nH]c(=S)n(-c3cccnc3)c(=O)c2c1	44.7µM*	-1.6%	?	0.9%	20.0%	-10.7%
COc1ccc(CNCCc2c(C)[nH]c3ccc(OC(F)(F)F)cc23)c(OC)c1	44.7µM*	-12.0%	17.8µM*	56.2µM*	?	-1.9%
Cc1ccc(CNC(=O)c2ccc(CSc3nc4ccncc4n3Cc3ccc(C)cc3)cc2)cc1	20.3%[59 µM]	/	-17.4%	9.9%	44.1%	10.7%
CCSc1nc2n(n1)C(c1ccc(Cl)cc1Cl)C(C(=O)Nc1ccccc1C)=C(C)N2 (centres undefined)	-25.6%[59 µM]	/	-17.3%	-1.4%	43.9%	18.0%
CCc1c(C)nc(N)nc1N1N=C1SC(C(C)=O)C(C)=O	/	-21.8%	-24.1%	?	30.5%	22.4µM*
CCC(C)C(=O)OC1C2CC3=C4CC(=O)OC(c5ccoc5)[C@]4(C)CCC3[C@@](C)(C2=O)C(CC(=O)OC)C1(C)C (some centres undefined)	-34.5%[2.33 µM]	/	/	/	/	39.8µM*
COC(=O)C1=C(c2ccc(OCc3ccccc3)cc2)C[C@@H]2CC[C@H]1N2C(=O)NCc1ccc(N(C)C)cc1	9.5%[2.33 µM]	-10.2%	?	8.91µM*	42.1%	-11.9%
Cc1ccc(S(=O)(=O)Nc2ccc3c(c2)CC(=O)N([C@H](C)CO)C[C@@H](C)[C@H](CN(C)S(=O)(=O)c2ccccc2)O3)cc1	/	21.2µM*	?	/	5.3%	?
CCOC(=O)C(SP(=S)(OC)OC)c1ccccc1 (centres undefined)	/	/	/	/	/	3.55µM*
CON(C)C(=O)Nc1ccc(Br)c(Cl)c1	/	/	/	/	/	6.0%
CCCCCCCCCCCCCCCC[N+](C)(C)C	8.91µM*!	-24.9%	-0.7%	6.1%	52.3%	-7.6%
CC(C)c1ccc(CNC(=O)c2ccc(N3CCCC3)c(NC(=O)NCc3ccccc3)c2)cc1	-2.2%[59 µM]	/	-23.2%	?	12.2%	5.8%
NC(=NCCc1ccc(I)cc1)SCCCc1cnc[nH]1	?	/	/	/	/	1.9%
Cc1ccc(NP(=O)(c2ccccc2)c2nc3ccccc3s2)cc1 (centres undefined)	25.1µM*	-3.1%	-15.8%	-22.5%	10.4%	-15.8%
CC1(C)C(C=C(Cl)Cl)C1C(=O)OCc1cccc(Oc2ccccc2)c1 (centres undefined)	439.0%[59 µM]	1.7%	246.2%	458.5%	331.0%	7.9%
